# Active and inactive are the calls of the source. The calls were made as follows: active = hit-call score of the fitted dose curve at least 0.9, where 1 is the maximum; inactive = score below 0.9.
# Key:
# [1] = CCTE_Shafer_MEA_acute_spike_number: CCTE's Neural Acute Assay for Total Number of Spikes, Shafer Lab (AID 2284008)
# Summary of the method: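 Rat cortical cultures, DIV 13/15, 37 C. 40 min baseline rec, cpd 0.03-40 uM, 40 min post-dose rec. Band-pass 300-5000 Hz, spike threshold 8x rms; % change in spike count per well, DMSO neg ctrl, loss-of-signal fit.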
# [2] = CCTE_Shafer_MEA_acute_firing_rate_mean: CCTE's Neural Acute Assay for Mean Firing Rate, Shafer Lab (AID 2284009);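 also: analyzed for loss of signal so actives lower firing rate relative to DMSO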
# Summary of the method: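 Rat cortical neuron cultures matured to DIV 13 or 15, equilibrated 20 min at 37 C, then recorded 40 min for baseline. Compound (0.03-40 uM) added and a further 40 min recorded; percent change in mean firing rate calculated per well.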
# [3] = CCTE_Harrill_HTTr_Viability_MCF7: CCTE's 6-hour Cell Viability Assessment for the High-Throughput Transcriptomics (HTTr) Platform, in MCF-7 cells cultured in DMEM + 10% fetal bovine serum, Harrill Lab (AID 2284010)
# Summary of the method: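 Propidium iodide exclusion, imaged by high-content analysis, gauged viability after a six-hour exposure across eight concentrations. Cells were MCF-7 grown in DMEM with 10% fetal bovine serum; fits run in both directions against DMSO.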
# [4] = CCTE_Harrill_HTTr_Apoptosis_MCF7: CCTE's 6-hour Apoptosis Assessment for the High-Throughput Transcriptomics (HTTr) Platform, in MCF-7 cells cultured in DMEM + 10% fetal bovine serum, Harrill Lab (AID 2284011)
# Summary of the method: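 Read-out: CellEvent Caspase 3/7 Green signal by high content imaging, gain-of-signal indicating apoptosis. MCF-7 cells, DMEM + 10% FBS, eight-point dilution series, 6 h exposure. Curves fitted bidirectionally relative to DMSO negative control.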
# [5] = CCTE_Shafer_MEA_acute_burst_number: CCTE's Neural Acute Assay for Single-Electrode Bursts, Shafer Lab (AID 2284013)
# Summary of the method: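 Percent change in single-electrode burst number per well, from 40-min recordings taken before and after adding compound (0.03-40 uM) to primary rat cortical neurons on MEA plates at DIV 13 or 15, 37 C.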
# [6] = CCTE_Shafer_MEA_acute_burst_duration_mean: CCTE's Neural Acute Assay for Mean Burst Duration, Shafer Lab (AID 2284014);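 also: hits are decreases in mean burst duration relative to DMSO controls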
# Summary of the method: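 Rat cortical cultures, DIV 13/15; 40 min baseline, then 40 min with compound (0.03-40 uM), 37 C. Spikes: 300-5000 Hz band-pass, 8x rms threshold. Read-out: % change in mean single-electrode burst duration, DMSO-referenced, loss direction.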
# [7] = CCTE_Shafer_MEA_acute_per_burst_spike_number_mean: CCTE's Neural Acute Assay for Average Number of Spikes Per Burst, Shafer Lab (AID 2284015);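 also: hits are decreases in mean spikes per burst versus baseline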
# Summary of the method: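 Percent change in mean spikes per single-electrode burst is compared between a 40 min baseline and a 40 min recording with compound (0.03-40 uM). Cultures were rat cortical neurons on MEA plates at DIV 13 or 15, recorded at 37 C, with DMSO as the negative control.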
# [8] = CCTE_Shafer_MEA_acute_interburst_interval_mean: CCTE's Neural Acute Assay for Mean Interburst Interval, Shafer Lab (AID 2284016);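 also: percent change of mean interburst interval versus each well's own pre-dose baseline; curves fitted for decrease in interburst interval relative to DMSO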
# Summary of the method: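 Percent change in mean single-electrode interburst interval was calculated per well from 40 min recordings before and after compound (0.03-40 uM). Recordings were made at 37 C on rat cortical cultures at DIV 13 or 15, with spikes detected at 8x rms threshold.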
# [9] = CCTE_Shafer_MEA_acute_burst_percentage_mean: CCTE's Neural Acute Assay for Percentage of Spikes in a Burst, Shafer Lab (AID 2284017)
# Summary of the method: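 Well-level mean burst percentage from a 40-min recording after compound (0.03-40 uM) expressed as percent change from a 40-min baseline at 37C. Cultures: primary rat cortical neurons on MEA, dosed on DIV 13 or 15; fitted downward relative to DMSO.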
# [10] = CCTE_Shafer_MEA_acute_burst_percentage_std: CCTE's Neural Acute Assay for Standard Deviation of Burst Percentage, Shafer Lab (AID 2284018);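 also: fitted in the negative direction so actives lower burst percentage SD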
# Summary of the method: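 Rat primary cortical neurons on 48-well MEAs, DIV 13 or 15, 37 C. 40-min baseline then 40-min recording with compound (0.03-40 uM); well-level SD of per-electrode burst spike percentage, expressed as percent change from baseline.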
# [11] = CCTE_Shafer_MEA_acute_per_network_burst_spike_number_mean: CCTE's Neural Acute Assay for Average Number of Spikes in a Network Burst, Shafer Lab (AID 2284019);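 also: curve fitted for loss of signal so actives reduce spikes per network burst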
# Summary of the method: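 Rat cortical cultures, DIV 13/15; spike threshold 8x rms noise, 300-5000 Hz band-pass, 12.5 kHz sampling; wells need >/= 10 active electrodes. Compound 0.03-40 uM, 40 min, 37 C; % change vs own baseline, DMSO negative control.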
# [12] = CCTE_Shafer_MEA_acute_per_network_burst_spike_number_std: CCTE's Neural Acute Assay for Standard Deviation of Number of Spikes in a Network Burst, Shafer Lab (AID 2284020);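 also: fitted for decrease in spike-number SD versus DMSO so actives lower it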
# Summary of the method: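 Rat cortical cultures, DIV 13/15, 37 C; 20-min stabilisation, 40-min baseline, compound 0.03-40 uM, 40-min re-record. Spikes detected at 8x rms noise (300-5000 Hz band-pass). Readout: % change from baseline in per-burst spike-number SD.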
# [13] = CCTE_Shafer_MEA_acute_per_network_burst_electrodes_number_mean: CCTE's Neural Acute Assay for Mean Number of Electrodes in a Network Burst, Shafer Lab (AID 2284021);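 also: curves fitted for decreases only so hits reduce electrodes per burst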
# Summary of the method: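 Readout: % change in mean electrodes active per network burst, post- vs pre-treatment, each well. Spikes detected at 8x rms noise after 300-5000 Hz band-pass; rat cortical cultures, DIV 13/15, compounds 0.03-40 uM, DMSO baseline.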
# [14] = CCTE_Shafer_MEA_acute_network_burst_percentage: CCTE's Neural Acute Assay for Percentage of Network Bursts, Shafer Lab (AID 2284022);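 also: rat primary cortical neuron networks on multiwell MEA recorded 40 min; curves fitted for loss so actives lower network burst percentage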
# Summary of the method: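 Rat cortical cultures, DIV 13/15; 20 min equilibration, 40 min baseline, compound 0.03-40 uM, 40 min recording, 37 C. Spikes: 300-5000 Hz band-pass, threshold 8x rms noise. Readout: % change in network-burst spike fraction; loss direction vs DMSO.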
# [15] = CCTE_Shafer_MEA_acute_cross_correlation_area: CCTE's Neural Acute Assay for Area of Cross Correlation, Shafer Lab (AID 2284024);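 also: area under pooled inter-electrode spike cross-correlation near zero lag as percent change from own baseline; curves fitted for loss of cross-correlation area so actives lower synchrony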
# Summary of the method: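 Rat cortical cultures, DIV 13/15, MEA; spikes detected at 8x rms noise (300-5000 Hz band-pass). Compound 0.03-40 uM, ≥3 wells each. Readout: % change in pooled inter-electrode cross-correlation area vs own baseline; DMSO negative control.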
# [16] = CCTE_Shafer_MEA_acute_cross_correlation_HWHM: CCTE's Neural Acute Assay for Cross Correlation at Half Width at Half Maximum, Shafer Lab (AID 2284026);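 also: spontaneous network firing of rat primary cortical neurons on multiwell microelectrode arrays; percent change per well from pre-dose baseline in spike cross-correlogram half width; hits are a decrease in cross-correlogram half width relative to DMSO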
# Summary of the method: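 Read-out: half width at half maximum of action-potential cross-correlogram, percent change versus pre-treatment baseline, fitted in loss direction against DMSO. Rat cortical cultures, DIV 13 or 15, dosed 0.03-40 uM, 40-min recordings at 37 C.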
# [17] = CCTE_Shafer_MEA_acute_synchrony_index: CCTE's Neural Acute Assay for Synchrony, Shafer Lab (AID 2284027);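 also: network synchrony index of spontaneous spiking in primary rat cortical neurons on MEAs; fitted for loss of signal so actives lower synchrony relative to DMSO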
# Summary of the method: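 The synchrony index is taken as percent change per well between a 40 min baseline and a 40 min recording with compound (0.03–40 uM), at 37C. Rat cortical cultures on multiwell MEAs at DIV 13 or 15, spike threshold 8× rms noise.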
structure (smiles),measurement,setting,value
O=C1CC2(CCCC2)CC(=O)N1CCCCN1CCN(c2ncccn2)CC1,outcome,[1],inactive
same,outcome,[2],inactive
same,outcome,[3],inactive
same,outcome,[4],inactive
same,outcome,[5],inactive
same,outcome,[6],inactive
same,outcome,[7],inactive
same,outcome,[8],inactive
same,outcome,[9],inactive
same,outcome,[10],inactive
same,AC50,[11],1.01 µM (active)
same,outcome,[12],inactive
same,AC50,[13],2.98 µM (active)
same,outcome,[14],inactive
same,outcome,[15],inactive
same,outcome,[16],inactive
same,outcome,[17],inactive

# — PubChem BioAssay (EPA / NIEHS)
